From PubChem BioAssay (NCI) come the findings set out here.

This is part of a sample that, as a whole, favours compounds with a hit. Of some 83,000 tested, about 20% had one in any assay.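 Single-dose data. Exposure time 48 hours. Values below 10 considered active.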 Unmarked numbers belong to inactive results. Calls of active or inactive are those of the source.

The test system of this assay is HL-60(TB) leukemia. As to the kind of experiment: NCI-60 one-dose screen, 48 h (100 = growth as untreated, 0 = no growth, -100 = all killed). Conditions: 10 µM unless noted.
Take `COc1ccc(NC(=O)CCl)cc1`: the growth was 69.8%.

For the compound `C=C1C(=O)O[C@H]2[C@H]1CC/C(COC(=O)NCc1cc(OC)c(OC)c(OC)c1)=C\CC[C@@]1(C)O[C@@H]21`, the growth is 11.5%.

On to `C#C[C@@]1(O)[C@@H](CO)O[C@@H](n2ccc3c(N)ncnc32)[C@@H]1O`, for which the growth was -25.5% (active).

Consider `N#Cc1c(-c2ccc(F)cc2)nc(N/N=C/c2cccc(O)c2)nc1N1CCOCC1`, for which the growth is 47.2%.

Regarding `COc1ccc(C=Nc2c(C(=O)Nc3cccc(Cl)c3C)sc3nc(C)c(C(=O)/C=C/c4ccc(OC)cc4)cc23)cc1`, the growth is 9.38% (active).
